Data: PubChem BioAssay AID504652 (National Center for Advancing Translational Sciences (NCATS), 2011)
Values joined by “and” are separate entries in the source; they are usually repeats but may differ in a detail not shown here. Equal entries are not always repeated. About 11,000 (3.1%) of roughly 360,000 compounds were called active. This is one part of a sample in which actives are shown more often than they occur. Rule as the data show it: active = activity change below about -30%; inactive = the rest.

Target: D(1A) dopamine receptor (Homo sapiens) (UniProt P21728)
Sequence (P21728 whole entry, looked up): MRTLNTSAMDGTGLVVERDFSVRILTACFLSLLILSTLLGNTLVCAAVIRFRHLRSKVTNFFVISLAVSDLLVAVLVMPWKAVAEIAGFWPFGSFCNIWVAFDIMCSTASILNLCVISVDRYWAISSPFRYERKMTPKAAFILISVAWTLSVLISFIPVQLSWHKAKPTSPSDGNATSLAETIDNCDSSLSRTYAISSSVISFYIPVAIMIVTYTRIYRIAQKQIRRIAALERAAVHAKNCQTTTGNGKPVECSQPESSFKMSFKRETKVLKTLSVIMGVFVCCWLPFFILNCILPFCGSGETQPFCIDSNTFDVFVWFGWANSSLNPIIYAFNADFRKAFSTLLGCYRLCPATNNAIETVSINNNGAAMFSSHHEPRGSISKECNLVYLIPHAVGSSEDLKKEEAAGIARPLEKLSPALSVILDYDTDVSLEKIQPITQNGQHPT
Assay: Antagonist of Human D 1 Dopamine Receptor: qHTS
Details: HEK293 TREx D1 cells, calcium flux, dopamine EC80; at 10 µM; stronger effect = lower value
How it was run: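 Tetracycline-induced HEK293 T-REx cells with force-coupled D1 receptor were loaded with a no-wash calcium dye. Compound was added after a 10 s baseline and read kinetically for 180 s; EC80 dopamine was then added and calcium flux followed another 180 s.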
% is scaled to controls: 0 for no effect and ±100 for the full control effect.

Activity change, negative = inhibition, inactive:
CCCn1c2ccccc2c2cnn(CC(=O)N(C)c3ccccc3CC)c(=O)c21 -1.54%
COc1ccc(NC(=O)N2CCCn3nc(C)cc32)cc1OC -22.3%
CCc1ccc(NC(=O)Cn2c(=O)n(CCC(=O)NCc3ccc4c(c3)OCO4)c(=O)c3ccccc32)cc1 6.37%
COc1cc(C(=O)N2CCN(C/C=C/c3ccccc3)CC2)cc(OC)c1C 6.67%
Cc1ccc(C)c(S(=O)(=O)N2CCN(C(=O)Nc3ccccc3)CC2)c1 -15%
Cn1nc(-c2ccccc2)c(CSc2cccc(Cl)c2)c1Cl 2.15%
COc1ccc(N2CCN(CCNC(=O)CCN3C(=O)COc4ccccc43)CC2)cc1 2.07%
Cc1ccc(C)c(S(=O)(=O)n2cnc3ccccc32)c1 1.78%
Cc1ccsc1C1C(C#N)=C(N)OC2=C1C(=O)CC(C)C2 (stereo not drawn) -22.6%
O=C(CC1Oc2ccc(Cl)cc2NC1=O)NCc1ccccc1 (stereo not drawn) -13.4%
Cc1ccc(CCNC(=O)c2nnc(Cc3cccc(F)c3)o2)cc1 -1.29%
O=C(Nc1ccc([N+](=O)[O-])cc1)C1(c2ccccc2)CCOCC1 -11.2%
O=C(CSc1nnc(Nc2ccccc2F)s1)NC1CCCC1 -3.18%
COc1cc(NC(=O)C2=CC(c3ccco3)=NS(=O)(=O)N2C)cc(OC)c1OC -11.3% and -11.4%
COc1ccc(CNC(=O)c2ccc(NC(=O)N3CC4CCCN4c4ccccc43)cc2)cc1 (stereo not drawn) 40.5%
CCOc1ccccc1NC(=O)CN1CCN(S(=O)(=O)c2ccc(Br)cc2)CC1 6.89%
CCn1c(Cc2ccc(OC)cc2)nnc1SCC(=O)Nc1ccc(N2CCOCC2)cc1 0.621%
CCc1cccc(NC(=O)CCNS(=O)(=O)c2cccc3nonc23)c1 8.81% and 29.5%
O=C(CSc1nccn1C1CCCC1)Nc1cc(C(F)(F)F)ccc1Cl -16%
CCCn1c(=N)n(CC(O)COc2ccccc2OC)c2ccccc21 (stereo not drawn) -15%
CC1Cc2cc(S(=O)(=O)CCC(=O)Nc3ccc(F)c(Cl)c3)ccc2N1C(=O)C1CC1 (stereo not drawn) -8.79%
C=C1c2c(Cl)ccc(O)c2C(O)=C2C(=O)[C@]3(O)C(O)=C(C(N)=O)C(=O)[C@@H](N(C)C)[C@@H]3[C@@H](O)C12 (stereo partly drawn) -4.29%
Cc1ccc(C(=O)NCCSc2c(C)[nH]c3ccccc23)cc1C -23.5%
COc1ccccc1CNC(=O)CCn1c(=O)c2ccccc2n(CC(=O)Nc2cccc(Cl)c2)c1=O -3.25%
CCOC(=O)c1ccccc1NC(=O)c1nn(-c2ccc(OC)c(Cl)c2)c(=O)c2c1c1ccccc1n2C 5.56%
Cc1ccc2ccc3c(c2n1)NS(=O)(=O)c1ccccc1-3 8.65%
O=C(Nc1ccc(F)cc1)C(=O)c1cn(CC(=O)N2CCOCC2)c2ccccc12 0.328%
CN(C(=O)c1cccc(OC2CCN(S(=O)(=O)N(C)C)CC2)c1)C1CCOC1 (stereo not drawn) -17.2%
CCn1cc(C(=O)NCc2ccccc2)c(=O)c2cc(S(=O)(=O)N3CCCCC3)ccc21 1.17%
O=C(CSCc1cnn(-c2ccccc2)c1-n1cccc1)NCc1ccccc1Br 7.2%
Cc1cc(N2CCN(c3cccc(C(F)(F)F)c3)CC2)n2nc(-c3ccccc3)nc2n1 23.9%
CC1=C(C(=O)Nc2ccccc2Cl)C(c2cccs2)n2ncnc2N1 (stereo not drawn) 4.21%
CCn1cc(C(=O)NCC2COc3ccccc3O2)c2cc(OC)c(OC)cc2c1=O (stereo not drawn) 13.1%
O=C(CSc1ncn[nH]1)Nc1nc(-c2cccc([N+](=O)[O-])c2)cs1 -1.2%
O=C(Cn1cnc2c(oc3ccccc32)c1=O)Nc1ccc(OC(F)(F)F)cc1 17.3%
O=C(c1ccc2c(c1)N(Cc1ccc(Cl)cc1)C(=O)c1ccccc1S2(=O)=O)N1CCCCC1 5.67%
O=C(O)c1cc(S(=O)(=O)N(Cc2ccccc2)c2ccccc2)ccc1Cl 11.6%
O=C(c1ccc2c(c1)N(Cc1ccccc1)C(=O)c1ccccc1S2(=O)=O)N1CCC(Cc2ccccc2)CC1 -25.2%
CCOC(=O)CNC(=O)c1cc2c(=O)n3cccc(C)c3nc2s1 0.697%
CC1CCN(c2ccc([N+](=O)[O-])cc2C(N)=O)CC1 -6.77%
Cc1ccc(N2CCN(c3ccc([N+](=O)[O-])cn3)CC2)c(C)c1 8.06%
CCc1cc2c(cc3c(=O)n(CC(=O)N4CCN(c5cc(Cl)ccc5C)CC4)ncn32)s1 5.41%
CCCS(=O)(=O)c1c(Nc2ccccc2C)sc(C(=O)c2ccccc2)c1N 0.973%
COc1ccccc1NC(=O)/C=C/C(N)=O 19.1%
CCCN1CCN(CCCNC(=O)c2ccc3nc(Cc4ccccc4)oc3c2)CC1 -1.19%
CCOc1ccc(NC(=O)c2ncoc2-c2ccco2)cc1 0.181%
CCOc1ccc(C2C(=O)N(C3CCCCC3)CC(=O)N2CCC2=CCCCC2)cc1OC (stereo not drawn) 39.1%
CN(C(=O)CSc1nc2ccccc2n1Cc1ccccc1C#N)c1ccccc1 5.88%
CC1CCN(C(=O)Cn2c(=O)n(-c3ccc(Cl)cc3)c(=O)c3c4c(sc32)CCC4)CC1 -0.901%
COc1ccc(NC(=O)CCCN2C(=O)CCn3nc(-c4cn(C)c5ccccc45)cc32)cc1OC 16%
Cc1noc(C)c1-c1ccc2ncnc(NCc3ccc(F)c(F)c3)c2c1 -25.4%
O=[N+]([O-])c1ccc(NCCCO)c(C(F)(F)F)c1 6.05%
O=C(NCCN1CCN(Cc2ccccc2)CC1)c1cc2c(=O)[nH]c3ccccc3c2s1 -7.42%
COc1ccc(/C=C/C(=O)Nc2c(C)nn(C)c2C)cc1COc1ccc(Br)cc1 9.14%
COc1ccc(S(=O)(=O)NCC(c2ccc(N(C)C)cc2)N2CCCC2)cc1 (stereo not drawn) -3.85%
COc1ccccc1NC(=O)C1=C(C)Nc2nc(SCC(=O)c3ccc(C)cc3)nn2C1c1ccccc1C (stereo not drawn) 4.06%
COc1ccc(-c2ccc(CNCCCN3CCOCC3)o2)cc1Cl -8.26%
Cc1cccc(OCC(O)Cn2c(=N)n(CCN3CCOCC3)c3ccccc32)c1 (stereo not drawn) -8.76%
Cc1cccc(N2CCN(C(=O)c3ccc4c(c3)CCN4S(=O)(=O)c3ccccc3)CC2)c1C -15.6%
Cc1ccc(Nc2nnc(-c3ccc(C)c(S(=O)(=O)N4CCCCC4)c3)c3ccccc23)cc1 -4.3%
OCc1cnc(SCc2ccc(F)cc2)n1Cc1ccc(F)cc1 -1.85%
Cc1ccc(S(=O)(=O)c2nc(-c3ccco3)oc2SCC(=O)Nc2ccc(F)cc2)cc1 -3.5%
CNc1nnc(-c2ccco2)s1 -6.48%
COc1cc(C(=O)OCC(=O)NC(C)CCc2ccccc2)cc(OC)c1OC (stereo not drawn) 0.765%
CCN(c1ccc(Cl)cc1)S(=O)(=O)c1nnc(NC(=O)c2ccco2)s1 -1.57%
Cc1ccc(NC(=O)c2ccc3[nH]c(C)cc(=O)c3c2)c(C)c1 -2.41%
CCOC(=O)c1ccc(NC(=O)Cn2cc(S(=O)(=O)Cc3ccccc3F)c3ccccc32)cc1 16.6%
Cc1cc(Cl)ccc1NC(=O)Cc1ccc(NC(=O)N2CCCCc3ccccc32)cc1 -3.59%
Cc1ccccc1CSc1nc(-c2ccccc2)nc2c1Cc1c(CO)cnc(C)c1O2 -5.66%

Activity change, negative = inhibition, active:
Cc1ccc(NC(=S)NCc2ccccc2Cl)c(C)c1 -39.4%
O=C(CCN1C(=O)[C@H]2CC=CC[C@H]2C1=O)NCc1nc(-c2ccccc2)no1 -34.2%
COc1ccc(Cl)cc1NC(=O)Cn1nc(-c2ccc(C)cc2)n(C)c1=S -37.4%
COc1ccc(S(=O)(=O)NCC(c2ccc(N(C)C)cc2)N2CCc3ccccc32)cc1OC (stereo not drawn) -64.5%
COc1cccc(NC(=S)N(CCc2c(C)[nH]c3ccccc23)Cc2ccco2)c1 -45.7%
Cc1ccc(C(=O)c2ccc(N3CCN(C)CC3)c([N+](=O)[O-])c2)cc1 -41.9%
Cn1c(COc2ccccc2C(C)(C)C)nc2ccccc21 -65.7%
CC1CCN(S(=O)(=O)c2ccc3c(ccn3CCC(=O)NCc3ccc(N(C)C)cc3)c2)CC1 -72.7%
Cc1nc(C)c(-c2csc(NCCc3ccccc3)n2)s1 -71%
COc1ccc([C@@H]2[C@@H]3C(=O)N(C(C)(C)C)C(=O)[C@@H]3[C@]3(Cc4ccccc4)C(=O)N(c4cccc(Br)c4)C(=O)N23)cc1 -34.9%
CN1CCN(C2=NCCO2)CC1 -33%
COc1ccc(C(=O)C2CCCN(Cc3cccn3-c3ccccn3)C2)c(C)c1 (stereo not drawn) -34.5%
COc1ccc(C(=O)OCC(=O)c2ccc(Cl)s2)c(OC)c1OC -34.5%
Nc1cccc(-c2cc(-c3ccccc3)nc(-c3cccc(N)c3)n2)c1 -35%
CN(C)CCOC(=O)C(c1ccccc1)C1(O)CCCC1 (stereo not drawn) -42.6%
CC(C)c1ccc2c(c1)c(SC(C)(C)C)c(CC(C)(C)C(=O)O)n2Cc1ccc(Cl)cc1 -36.5% and -38.2%
OCC1(CCc2ccccc2)CCN(Cc2ccc3nsnc3c2)CC1 -86%
CN(C)CCCNC(=S)N1CCN(c2nc(-c3ccccc3)cs2)CC1 -48%
COc1cccc(CNCCc2c[nH]c3ccccc23)c1OCc1ccccc1F -35.2%
